About 83,000 compounds went through this panel and 20% of them were active in at least one assay; those are over-represented in the sample as a whole.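 In brief: 96-well plates, 48 h treatment, single concentration, percent growth endpoint.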 Activity calls are given as the source filed them. The calls were made as follows: active = growth percent below 10; inactive = the rest.
System: MDA-MB-468 breast
Experiment: NCI-60 one-dose screen, 48 h (100 = growth as untreated, 0 = no growth, -100 = all killed)
Conditions: 10 µM unless noted

Row | SMILES | growth
1 | CN(C=O)c1ccccc1 | 87.3% (inactive)
2 | COC1=CC(c2ccc[nH]2)=N/C1=C\c1[nH]c(C)c(C(=O)CCCCC(=O)Oc2ccc3c(c2)CCC2C3CC[C@]3(C)[C@@H](O)CC[C@@H]23)c1C (stereo partly specified) | 52.2% (inactive)
3 | C=CCn1c(SCC(=O)Nc2ccc(C(=O)/C=C/c3ccc(Br)cc3)cc2)nnc1-c1c[nH]c2ccccc12 | 85.8% (inactive)
4 | Cn1c(C(N)=O)cc2c1-c1nc(NC3CCCCC3)ncc1CCC2 | 93.7% (inactive)
5 | Cc1ccc(C2=C/C(=C/c3ccc(Br)cc3)C(=O)N2CCc2ccc(S(N)(=O)=O)cc2)cc1 | 92.7% (inactive)
6 | CC(CN)[C@@H]1CC[C@]2(CO)CC[C@]3(C)[C@H](CC[C@@H]4[C@@]5(C)CCC(NCCO)C(C)(C)[C@@H]5CC[C@]43C)[C@@H]12 (stereo partly specified) | 11.8% (inactive)
7 | O=S(=O)(Nc1ccc(F)c(Cl)c1)c1ccc(-c2cnc(C3CC3)o2)cc1 | -23.9% (active)
8 | CCN(CC)CCC(CNc1c2ccc(Cl)cc2nc2ccc(OC)cc12)c1ccccc1 (stereo unspecified) | -87.1% (active)
9 | COc1cc(C2C=C(c3cccc(NC(C)=O)c3)Nc3ncnn32)cc(OC)c1OC (stereo unspecified) | 13.4% (inactive)
10 | O=C1c2ccccc2C(=O)c2c(NCCN=Cc3ccccc3O)cccc21 | 43.8% (inactive)
11 | Oc1c(Br)cc(Br)c2ccc(Cn3cc(-c4ccc(C(F)(F)F)cc4)nn3)nc12 | 30.8% (inactive)
12 | CCOc1ccc(S(=O)(=O)Nc2ccc3c(c2)N(S(=O)(=O)CC)CCC3)cc1 | 85.4% (inactive)
13 | COc1ccc(-c2c(-c3ccccc3)noc2N)cc1OC | 85.7% (inactive)
14 | O=C(c1ccc(Cl)cc1Cl)N1c2ccccc2Sc2ccccc21 | 51.4% (inactive)
15 | CC1CCc2c(sc3nc(SCC(=O)N/N=C/c4cccc(O)c4O)n(-c4ccccc4)c(=O)c23)C1 (stereo unspecified) | 77.7% (inactive)
16 | Cc1cccc(Cl)c1NC(=O)c1cnc(Nc2cc(N3CCOCC3)cc(N3CCOCC3)c2)s1 | -8.47% (active)
17 | CC(=O)[C@@H]1CC[C@]2(C(=O)O)CC[C@]3(C)[C@H](CC[C@@H]4[C@@]5(C)Cc6c([nH]c7ccccc67)C(C)(C)[C@@H]5CC[C@]43C)[C@@H]12 | 82% (inactive)
18 | COc1ccc2nc3c(cc2c1)C(=O)CC(c1ccccc1)C3 (stereo unspecified) | 68.3% (inactive)
19 | Cc1cnc(C(=O)NNc2nc3sc4c(c3c(=O)n2C)C(C)CCC4)cn1 (stereo unspecified) | -28% (active)
20 | Cn1cc(-c2nonc2-c2c[nH]c3ccc(Br)cc23)c2cc(Br)ccc21 | 21% (inactive)
21 | COc1ccc(C2C=C(c3ccc(Cl)cc3)N=C3SC=C(C)N32)c(Br)c1 (stereo unspecified) | 8.58% (active)
22 | Cc1ccc(C)n1-c1ccsc1C(=O)NNC(=O)C(Cl)Cl | 103% (inactive)
23 | Nc1ccc2c(c1)/C(=N/O)c1cc([N+](=O)[O-])ccc1-2 | 89.8% (inactive)
24 | COc1ccc(S(=O)(=O)NCCCNc2nccc(-c3c(-c4cccc([N+](=O)[O-])c4)nc4sccn34)n2)cc1 | 16.2% (inactive)
25 | Cc1ccc(NC(=O)Cc2ccc(/C=C/C(=O)c3ncc[nH]3)cc2)cc1 | -0.436% (active)
26 | Cc1ncc(C(=O)Nc2ccc(CN3CCN(C)CC3)c(C(F)(F)F)c2)cc1C#Cc1ccc(N)nc1 | 10.9% (inactive)

From PubChem BioAssay (NCI)
